Data taken from PubChem BioAssay (NCATS).
Results filed as inconclusive are left out. A number with no mark means an inactive call. Calls of active or inactive are those of the source. Calls follow the shape of the dose curve; as a rule, active = well fitted cell-killing curve with a large enough effect; inconclusive = small, poorly fitted or top-dose-only effect; inactive = flat fitted curve, though single readings scatter. Square brackets hold non-standard residues; d marks the D form. Peptide text beside a SMILES is read from it. ξ: configuration not given here. ξL = CC(C)CC(N)C(=O)O

Experiment: OV-KATE Cancer Cell Toxicity qHTS against the NCATS CANVASS Library (AID 1347345)
Settings: OV-KATE cells viability, CellTiter-Glo luminescence, 72 h; series mostly up to 38.3 µM; activity change, negative = cytotoxicity: at the top concentration
Summary of the method: (§1)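 Viability was assessed by adding CellTiter-Glo reagent to treated cultures and reading luminescence after 15min at room temperature. Treatment lasted 72 h at 37 degrees C/5% CO2, using an 11-point series on 1000 cells/well.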
% is scaled to controls: 0 for no effect and ±100 for the full control effect; potency is read from the fitted curve at half-maximal effect.

| SMILES | Potency | activity change, negative = cytotoxicity |
| --- | --- | --- |
| CC[C@@H](c1cc(OC)c(OC)cc1OC)[C@H](C)[C@@H](/C(C)=C/c1cc(OC)c(OC)cc1OC)c1cc(OC)c(OC)cc1OC | inactive |  |
| CC[C@@H](C)[C@H]1NC(=O)C(CC(C)C)NC(=O)[C@@H](CC(C)C)NC(=O)[C@H](Cc2c[nH]c3ccccc23)NC(=O)CNC(=O)[C@@H](CC(N)=O)NC1=O (stereo partly drawn) (cyclo(GW[dL][ξL][dI][dN])) |  | 0.901% |
| COc1cc2c(cc1OC)[C@@H](c1ccc3c(c1)OCO3)C(C)[C@@H](C)C2=O (stereo not given in full) |  | -7.31% |
| CC(C)[C@@H]1CC(=O)c2coc3c2[C@H]1C[C@@H](C)C3=O |  | -21.4% |
| COc1cc2oc3ccccc3c(=O)c2cc1OC |  | -17.7% [at 76 µM] |
| COC(=O)[C@@]1(C)CCC[C@]2(C)c3cc(OC)ccc3CC[C@@H]12 |  | 0.731% |
| COc1cc2ccc(=O)oc2c(O)c1O[C@@H]1O[C@H](CO)[C@@H](O)[C@H](O)[C@H]1O |  | -19.2% [at 22.9 µM] |
| CC1=C(C)C(=O)OC(C(C)C2(O)CCC3C4C5OC5C5(O)CC=CC(=O)C5(C)C4CCC32C)C1 (stereo not given) |  | -25.7% |
| C[C@H](CCC(O)C(C)(O)CO)[C@@]1(O)CC[C@@]2(C)C3=C(CC[C@@]21C)[C@@]1(C)CCC(OC(=O)CCC(=O)O)C(C)(C)[C@@H]1CC3 (stereo not given in full) |  | -11.2% |
| COc1cc(C2C3=C(Cc4cc5c(cc42)OCO5)C(=O)OC3)cc(OC)c1OC (stereo not given) |  | -14.5% |
| C=C[C@@](C)(O)CC[C@@H]1[C@@]2(C)CCCC(C)(C)[C@@H]2CC[C@@]1(C)O |  | -9.1% |
| COc1ccc([C@@H]2c3cc4c(cc3C(=O)[C@H](C)C2C)OCO4)cc1OC (stereo not given in full) |  | -4.81% |
| CC1=C[C@H]2[C@H]3C(=O)C(c4ccc(O)cc4)=C[C@@]3(c3ccc(O)cc3)[C@@H]1C(=O)[C@]2(C)O |  | -10.8% |
| C=C1C(=O)O[C@H]2[C@H]1CCC(C)=C1CC[C@@](C)(O)[C@@H]12 | 11.8 µM (active) |  |
| C[C@H](c1cnc(N)[nH]1)c1ccc(O)c2[nH]cc(-c3cnc(-c4c[nH]c5ccccc45)c(=O)[nH]3)c12 |  | -9.06% |
| COc1ccc([C@@H]2c3cc4c(cc3C[C@H](C)C2C)OCO4)cc1OC (stereo not given in full) |  | -12.7% |
| C[C@H]1CCC2(OC1)O[C@H]1C[C@H]3[C@@H]4CC(=O)[C@]5(O)C[C@H](O)CC[C@@]5(C)[C@H]4CC[C@@]3(C)[C@H]1[C@H]2C (stereo not given in full) |  | 3.81% |
| C/C1=C/[C@@H](C)[C@H](O)C/C=C/CC/C=C/C(=O)O[C@@H]1[C@H](C)C(=O)CCCC1CC(=O)NC(=O)C1 |  | -27.1% |
| C=C1C[C@H]2O[C@@H]3[C@@H]4[C@H](CC[C@@](C)(O)[C@@H]42)[C@H](C)COC3(C)[C@@H](OC(=O)CCCCCCC)CC1=O (stereo not given in full) | 21.1 µM (active) |  |

Experiment: HPAF-II Cancer Cell Toxicity qHTS against the NCATS CANVASS Library (AID 1347346); also: nearly all actives have a fitted effect of over 55% in size
Settings: HPAF-II viability, CellTiter-Glo ATP luminescence, 72 h; series mostly up to 38.3 µM; activity change, negative = cytotoxicity: at the top concentration
Summary of the method: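 First, HPAF-II cells are plated (1000 cells/well) and held 4 h at 37 degrees C. Next, compounds are pin-transferred as an 11-point series. After 72 h, CellTiter-Glo is added and luminescence measured.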

| SMILES | activity change, negative = cytotoxicity | Potency |
| --- | --- | --- |
| CC[C@@H](C)[C@H]1NC(=O)C(CC(C)C)NC(=O)[C@@H](CC(C)C)NC(=O)[C@H](Cc2c[nH]c3ccccc23)NC(=O)CNC(=O)[C@@H](CC(N)=O)NC1=O (stereo partly drawn) (cyclo(GW[dL][ξL][dI][dN])) | -1.48% |  |
| CC(C)[C@@H]1CC(=O)c2coc3c2[C@H]1C[C@@H](C)C3=O | -19.6% |  |
| COc1cc2ccc(=O)oc2c(O)c1O[C@@H]1O[C@H](CO)[C@@H](O)[C@H](O)[C@H]1O | -6.4% [at 22.9 µM] |  |
| CC[C@H]1[C@@H](C)[C@@H](c2cc(OC)c(OC)cc2OC)[C@H](C)[C@@H](c2cc(OC)c(OC)cc2OC)[C@@]12C=C(OC)C(=O)C=C2OC |  | 21.1 µM (active) |
| O=C1CCC(=O)N(O)CCCCCNC(=O)CCC(=O)N(O)CCCCCNC(=O)CCC(=O)N(O)CCCCCN1 |  | 7.49 µM (active) |
| CC1=C(C)C(=O)OC(C(C)C2(O)CCC3C4C5OC5C5(O)CC=CC(=O)C5(C)C4CCC32C)C1 (stereo not given) | -16.3% |  |
| CO[C@@H]1[C@H](O)[C@@H](C)O[C@@H](OC[C@@H]2C(C)OC(=O)/C=C/[C@H](C)C(O[C@@H]3O[C@H](C)CC4(OC(=O)O[C@@H]4C)C3O)[C@@H](C)CC(C)C(=O)/C=C/[C@H]3OC23)[C@@H]1OC (stereo not given in full) | -26% |  |
| C/C(=C\[C@H](C)C(=O)/C=C/CC1CC(=O)NC(=O)C1)[C@@H]1OC(=O)CCCC/C=C/[C@H](O)[C@@H](O)[C@@H]1C |  | 18.8 µM (active) |
| CC[C@@H]1[C@H](C)[C@H](c2cc(OC)c(OC)cc2OC)[C@@H](C)[C@H](c2cc(OC)c(OC)cc2OC)[C@]12C=C(OC)C(=O)C=C2OC |  | 18.8 µM (active) |

Experiment: UWB1.289 Cancer Cell Toxicity qHTS against the NCATS CANVASS Library (AID 1347347); also: nearly all actives have a fitted effect of over 60% in size
Settings: UWB1.289 viability, CellTiter-Glo luminescence, 72 h; series mostly up to 38.3 µM; activity change, negative = cytotoxicity: at the top concentration; outcome: at the top concentration
Summary of the method: as §1

| SMILES | activity change, negative = cytotoxicity | Potency |
| --- | --- | --- |
| CC[C@@H](c1cc(OC)c(OC)cc1OC)[C@H](C)[C@@H](/C(C)=C/c1cc(OC)c(OC)cc1OC)c1cc(OC)c(OC)cc1OC | -26.2% |  |
| COc1cc2oc3ccccc3c(=O)c2cc1OC | -26.6% [at 76 µM] |  |
| COC(=O)[C@@]1(C)CCC[C@]2(C)c3cc(OC)ccc3CC[C@@H]12 | -0.809% |  |
| CC[C@H]1[C@@H](C)[C@@H](c2cc(OC)c(OC)cc2OC)[C@H](C)[C@@H](c2cc(OC)c(OC)cc2OC)[C@@]12C=C(OC)C(=O)C=C2OC |  | 23.6 µM (active) |
| CO[C@@H]1[C@H](O)[C@@H](C)O[C@@H](OC[C@@H]2C(C)OC(=O)/C=C/[C@H](C)C(O[C@@H]3O[C@H](C)CC4(OC(=O)O[C@@H]4C)C3O)[C@@H](C)CC(C)C(=O)/C=C/[C@H]3OC23)[C@@H]1OC (stereo not given in full) |  | 18.8 µM (active) |
| C/C(=C\[C@H](C)C(=O)C[C@H](O)CC1CC(=O)NC(=O)C1)[C@@H]1OC(=O)CCCC/C=C/[C@@H](O)C[C@@H]1C |  | 9.41 µM (active) |
| C[C@H](c1cnc(N)[nH]1)c1ccc(O)c2[nH]cc(-c3cnc(-c4c[nH]c5ccccc45)c(=O)[nH]3)c12 | -11.3% |  |
